Measurements published in ChEMBL document CHEMBL4513216, “Probing the Open Global Health Chemical Diversity Library for Multistage-Active Starting Points for Next-Generation Antimalarials” (ACS Infect Dis, 2020).
In all, about 69,000 compounds went through this assay and about 8,600 (12%) showed an effect of 50% or more. Many of the other results were omitted from the sample, so strong results are more common in it than they were.

Each molecule was assayed on Plasmodium berghei (assay: Screen against P. berghei liver stage (PbLuc), transformed with Luciferase, at 10uM). Details: tested at 10 uM.
Format: functional, HepG2

Row | Compound | INHIBITION [%]
1 | COc1ccc(-c2n[nH]cc2CN(C)Cc2ccoc2)c(F)c1 | -25.8
2 | O=C(C1CCC1)N1C[C@@H](c2ccsc2)[C@@H]2CN(C3CCCC3)CC[C@@H]21 | 5.34
3 | O=C(Nc1cc(C(F)(F)F)c[nH]c1=O)N1CCSCC1 | -43.6
4 | CN1CC(=O)N(c2cccc(F)c2)CC12CCN(CC1CC1)C2 (configuration not stated) | 19.5
5 | Cc1c(-c2cc(C(F)(F)F)nc(N3CCC(N)CC3)n2)cnn1C | 50.8
6 | CN(C)CCC1CN(C(=O)c2cccc3c2OCC3)CCO1 (configuration not stated) | -15.1
7 | COc1c(C)cnc(CN2CCC(N(C)C(=O)C(C)OC)CC2)c1C (configuration not stated) | -29.8
8 | CCC1CN(C(=O)c2ccc(=O)[nH]n2)CCC(=O)N1Cc1ccccc1 (configuration not stated) | 25
9 | O=S(=O)(NC1=NCN(CCc2cccs2)CN1)c1ccc(Cl)cc1 | 17
10 | N#Cc1ccccc1OCCN1CCCCC1C(=O)N1CCOCC1 (configuration not stated) | 47.1
11 | CN(Cc1ccccc1F)C(=O)COC(=O)c1cc(Cl)c[nH]1 | 29.9
12 | CN(C)CCNC(=O)Cn1cnc2cc(NC(=O)C3CC3)ccc21 | 4.48
13 | CSCC(=O)N1CCN(CC(O)C(C)(C)C)CC1 (configuration not stated) | 60.9
14 | COc1ccc(NC(C)c2nnnn2-c2ccccc2)cn1 (configuration not stated) | 18.3
15 | Cc1cc(CN2CCCN(c3ccc(C#N)cc3)CC2)no1 | 29.17
16 | Fc1ccc2c(C3=CCN(Cc4nnc(C5CCC5)o4)CC3)c[nH]c2c1 | 34.6
17 | CCc1oc(C(=O)NCCSc2ncn[nH]2)cc1CN1CCCC1 | 37.9
18 | CCOc1ccc([C@@H]2N[C@H](c3nccs3)Cc3ccsc32)cc1OC | 69.25
19 | CCOc1ncnc2c1CCN(C(=O)c1cnccn1)CC2 | -103
20 | O=C(c1ccc2c(c1)[nH]c(=O)n2C1CCCC1)N1CC(O)C1 | 44.3
21 | CS(=O)(=O)N1CCOCC12CCN(Cc1ccoc1)CC2 | 34.5
22 | CC(=O)N(C)Cc1ncn2c1CN(C(=O)CC1CC1)CCC2 | -31.2

Row | Compound | INHIBITION [%]
23 | Cc1ccc(CC(=O)N2CCCC(c3cc(C(N)=O)[nH]n3)C2)cn1 (configuration not stated) | 39.35
24 | COc1cccc2c1ccn2CCNC(=O)C1CCC1 | -46.8
25 | NC(=O)CC1CCN(C(=O)CCOc2ccc(Cl)cc2)CC1 | 23.2
26 | CC(C)c1nccn1CCC(=O)NCC(C)(O)c1ccco1 (configuration not stated) | -33.4
27 | CN(C)Cc1cc(=O)n2c(n1)CN(S(=O)(=O)C1CC1)CCC2 | 21.6
28 | Cc1cccc2c1cnn2CCCNC(=O)CCCC(=O)O | 60.1
29 | CS(=O)(=O)c1cccc(C(N)c2ccc(F)c(F)c2)c1 (configuration not stated) | -15
30 | CCOc1ccc(Br)cc1-c1cc(N)[nH]n1 | -21.3
31 | Cc1nnsc1C(=O)NCC1CCN(c2ccccn2)CC1 | 14.6
32 | Cc1cccc(-n2cc3[nH]c(=O)n(Cc4cccc(F)c4)n3c2=O)c1 | 25.2
33 | Cn1ncc2c(N3CCC(CCO)CC3)nc(C(C)(C)C)nc21 | 22.9
34 | c1ccc2c(Cc3nnc([C@H]4CCN(C5CCCCC5)C4)o3)c[nH]c2c1 | 8.67
35 | Cc1cc(C)nc(N2CCC(C(=O)Nc3n[nH]c(CC(C)C)n3)CC2)n1 | 4.93
36 | Clc1ccc2oc(C3CCN(Cc4nc(C5CC5)no4)CC3)nc2c1 | 42.6
37 | CNC(=O)CN1CCC(c2cc(OC)cc(OC)c2)C1 (configuration not stated) | 45.1
38 | COCCN1CCC(CNC(=O)C2(c3ccc(Br)cc3)CCCC2)C1 (configuration not stated) | 52.5
39 | CC(=O)N[C@@H]1CN(C(=O)c2cnc3ccccc3c2)C[C@H]1O | 22
40 | CNC(=O)[C@@H]1C[C@@H](NC(=O)CSc2ccccc2)CN1C1CCOCC1 | 54.6
41 | CN(C)C1CC2(CCN(C(=O)NC3CC3)CC2)c2ccccc21 (configuration not stated) | 61.1
42 | CCOC1CCCN(C(=O)c2ccccc2NCc2cccnc2)C1 (configuration not stated) | 16.8
43 | CCc1nc(CN2CCCC(NCc3cc(C)no3)C2)no1 (configuration not stated) | 29.5
44 | COc1ccc(N2CCN(C(=O)OC(C)(C)C)C(C(=O)O)C2)cc1 (configuration not stated) | 2.55

Row | Compound | INHIBITION [%]
45 | CC(C)(CO)Nc1cc(-c2ccccc2)ncn1 | 29.3
46 | CN(C)C(=O)c1cccnc1N1CCOC(c2ccc(Cl)cc2)C1 (configuration not stated) | 55
47 | O=C(NCCNc1cnccn1)c1scnc1Cl | 53.3
48 | CCN1CC(COC(=O)c2cccc(Br)c2)CC1=O (configuration not stated) | 16.8
49 | Cc1ccc(C(=O)NS(=O)(=O)c2ccccc2Cl)c(=O)[nH]1 | 35.9
50 | Cc1noc(C)c1-c1cccc(CC2CCN(C(=O)CN)C2)n1 (configuration not stated) | 36.7
51 | CC(C)=CCN1CCC(c2nnc(CN3CCN(C)CC3)n2C)CC1 | 25.4
52 | Cc1noc(C)c1CN1CCN(Cc2cccnc2)c2ncccc2C1 | 22.9
53 | COc1ccc(C(N)=O)cc1NCc1nc(-c2cccs2)oc1C | 68
54 | Cc1nnc([C@H]2C[C@@H]3CCN(Cc4ccc(C)o4)C[C@H]3O2)[nH]1 | 31.7
55 | CS(=O)(=O)N1CCCC1c1cccc(Nc2nccs2)n1 (configuration not stated) | -17.7
56 | Cc1ccc(C(=O)N2CC(Oc3ccccc3C)C2)s1 | 18.4
57 | CSCC(CCO)NC(=O)Nc1cc(C)ccc1C (configuration not stated) | 40.9
58 | CCNc1ncc(C(=O)NC(c2ccccc2)c2ccco2)cn1 (configuration not stated) | 33.4
59 | c1coc(CN2CCC3(CC2)COC(COCC2CC2)C3)c1 (configuration not stated) | -28.2
60 | Cc1cc(F)cc(NC(=O)N(C)CC(C)(CO)CO)c1 | -31.38
61 | COC(=O)c1ccc(OC)c(CN2CCN(CC(C)C)C(=O)C2C)c1 (configuration not stated) | -14.1
62 | CC(C)N(C)Cc1n[nH]c2c1CCN(C(=O)c1cc[nH]n1)C2 | 8.03
63 | O=C(c1cc(-n2cccn2)ccn1)N1CCOc2ccc(F)cc21 | 23.3
64 | CC(C)(C(=O)NCC1CCN(Cc2ccccn2)C1)c1ccccc1 (configuration not stated) | 49.2
65 | Cc1ccc2c(c1)CCC21CCN(C(=O)CN(C)C)CC1 | 38.5
66 | Cc1cccc(CN2CCCC2c2cccc(Nc3nccs3)n2)c1 (configuration not stated) | 72

Row | Compound | INHIBITION [%]
67 | COCc1csc(NC(=O)NCc2ccccn2)n1 | -3.99
68 | COc1ccc(C(C)NCc2cscn2)cc1Cn1cccn1 (configuration not stated) | 41.4
69 | O=S(=O)(C1CC1)N1CCC2(COCc3cnc(NCC4CC4)nc32)C1 (configuration not stated) | 57.4
70 | Fc1ccc(OCCNC2CCN(Cc3ccccn3)CC2)c(F)c1 | 53.6
71 | COc1cc(C(=O)N2CCC3(CC2)Nc2ccccc2NC3=O)ccn1 | 52.1
72 | CC[C@@H]1N(Cc2ccc(C)s2)CCC[C@]12CCC(=O)N2C | -24.5
73 | CN1CC[C@]2(CN(CC3CC3)C[C@H]2c2ccccc2)C1=O | 52.4
74 | Cc1nc(CCN)cc(N2CCC(O)(c3ccc(Cl)cc3)CC2)n1 | 80.8
75 | COCCn1ccc2ccc(C(=O)N3CCN(C(C)=O)CC3)cc21 | 10.5
76 | CC(=O)N1CCC2(CC1)C(=O)N(c1ccc(C)nc1)CCN2CC(C)C | 60
77 | CCOC(=O)CN1CCC2(CC1)CC(=O)c1ccc3ccccc3c1O2 | 31.2
78 | COc1cccc(CCN2C[C@H]3CCNCC[C@H]3S2(=O)=O)c1 | 24.6
79 | CCOCC1CN(C(=O)C2=CCCC2)Cc2cnn(CC)c21 (configuration not stated) | 42.6
80 | Cc1ccc(CNc2cc(C(=O)N3CCOCC3)nc(C)n2)cc1 | -3.72
81 | CSCc1ccc(N2CCC(C(O)Cc3ccccc3)CC2)nc1 (configuration not stated) | 74.3
82 | O=C(c1ccnc(-n2ccnc2)c1)N1CCCC(n2ccnc2)C1 (configuration not stated) | 25.1
83 | O=C1[C@H]2CN(Cc3ccoc3)C[C@H]2CN1Cc1ccncc1 | 45.1
84 | Cc1cc(C)n(C2CN(c3ncnc4c3CCNCC4)C2)n1 | 40.5
85 | O=C(NCCC1CC1)NCc1cccc(-n2ccnc2)c1 | 21.6
86 | COCCC1COC2(CCN(C(=O)c3ccccc3)CC2)C1 (configuration not stated) | 40.4
87 | Cc1ccc(OCCN(C)C(=O)NC(C)c2nncn2C)cc1 (configuration not stated) | 21.5
88 | CN1CCC(NC(=O)C2CN(c3cncnc3)CCO2)CC1 (configuration not stated) | 14.7

Row | Compound | INHIBITION [%]
89 | Cn1ccnc(Nc2ccc3c(c2)CCN3C(=O)c2ccoc2)c1=O | -21.6
90 | O=C(c1csc(C2CC2)n1)N1CCCC1Cn1cccn1 (configuration not stated) | 1.78
91 | O=C(Nc1cnc2n1CCCC2)C1CCNCC1 | 18.7
92 | CCc1ncc(C(=O)NCCNC(=O)Cc2ccc(F)cc2)s1 | -49.7
93 | O=C(c1ccoc1)N1CCOC2(COCCN(CC3CC3)C2)C1 (configuration not stated) | 71.3
94 | Cc1noc(C(C)N2CCN(Cc3noc(C4CC4)n3)CC2)n1 (configuration not stated) | 37.4
95 | CC1CCN(c2cncc(CCC3CCCN3)n2)CC1 (configuration not stated) | 35.8
96 | O=C1CC[C@@H]2[C@@H](CCN2C(=O)C2CCOCC2)N1CC1CC1 | 18.5
97 | CN1CCN(C(=O)c2cn3ccsc3n2)[C@H]2CS(=O)(=O)C[C@H]21 | 38.5
98 | CCc1cc(O)nc(C2CCCN2C(=O)c2cc(CC)on2)n1 (configuration not stated) | 51.5
99 | COc1cccc(CN(C)C(=O)c2csc(-c3nnc[nH]3)n2)c1 | 40.9
100 | O=C1C(NS(=O)(=O)c2cccc(F)c2)CCN1Cc1ccccc1 (configuration not stated) | -5.25
101 | COc1ccc(C(=O)N2CCN(C(=O)CCCc3cn[nH]c3)CC2)cc1 | 26.4
102 | O=C(c1cc(Cn2ccc3ccccc32)[nH]n1)N1CCOCC1 | 16.2
103 | Cc1cc(CN2CC[C@H]3C[C@H](C)O[C@@H]3C2)no1 | 34.1
104 | OCC1CCCN(Cc2c(C3CCCC3)[nH]c3ncccc23)C1 (configuration not stated) | 69.3
105 | CN(CCCOc1ccccc1Cl)C(=O)CN1CCCCCC1=O | 21.2
106 | Cc1cc(C(=O)NC2CCCc3c2cnn3-c2cccc(C)c2C)[nH]n1 (configuration not stated) | 91
107 | Cn1cc(C(=O)N2C[C@H]3CC(Oc4ccccc4)C[C@H]3C2)cn1 (some centres not stated) | 3.92
